# Assay results from the supplement of paper PMC9492666.
# Structures can show the parent of a compound that is named as a salt.
# Key:
# HCC1937 = assay: relative cell viability, compound + RSL3, vs DMSO (fraction of DMSO control); higher = less growth inhibition; settings: 72 h
# MDA-MB-231 = assay: as above; settings: 72 h
# 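Further: breast cancer cell viability read out with the CCK-8 kit after co-treatment of each compound with the ferroptosis inducer RSL3.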
Compound,relative cell viability (HCC1937),relative cell viability (MDA-MB-231)
Nc1cccc(S(=O)(=O)N2CCCN(S(=O)(=O)c3ccc4c(c3)OCCO4)CC2)c1 + COC(=O)c1ccc([C@H]2c3[nH]c4ccccc4c3C[C@H](C(=O)OC)N2C(=O)CCl)cc1 [RSL3],0.382,0.632
CC(C)(Oc1ccc(C2CC2(Cl)Cl)cc1)C(=O)O (centres undefined) [Ciprofibrate] + COC(=O)c1ccc([C@H]2c3[nH]c4ccccc4c3C[C@H](C(=O)OC)N2C(=O)CCl)cc1 [RSL3],0.787,0.706
COc1ccc(Nc2ccn(-c3ccccc3)n2)cc1 + COC(=O)c1ccc([C@H]2c3[nH]c4ccccc4c3C[C@H](C(=O)OC)N2C(=O)CCl)cc1 [RSL3],0.425,0.839
CC(C)OC(=O)CCC/C=C\C[C@@H]1[C@@H](CC[C@@H](O)CCc2ccccc2)[C@H](O)C[C@@H]1O [Latanoprost] + COC(=O)c1ccc([C@H]2c3[nH]c4ccccc4c3C[C@H](C(=O)OC)N2C(=O)CCl)cc1 [RSL3],1.03,0.597
CC(C)(O)[C@@H]1Cc2cc3ccc(=O)oc3cc2O1 [marmesin] + COC(=O)c1ccc([C@H]2c3[nH]c4ccccc4c3C[C@H](C(=O)OC)N2C(=O)CCl)cc1 [RSL3],0.412,0.59
COC(=O)/C=C/c1cccc(N(Cc2ccc(-c3ccc(N(C)C)cc3)cc2)C(=O)C2CCCCC2)c1 [Fexaramine] + COC(=O)c1ccc([C@H]2c3[nH]c4ccccc4c3C[C@H](C(=O)OC)N2C(=O)CCl)cc1 [RSL3],0.316,0.601
C[C@@H]1OCC2(CCN(c3cnc(Sc4ccnc(N)c4Cl)c(N)n3)CC2)[C@@H]1N + COC(=O)c1ccc([C@H]2c3[nH]c4ccccc4c3C[C@H](C(=O)OC)N2C(=O)CCl)cc1 [RSL3],0.378,0.71
COC(=O)c1cc(Cl)c(O)c(S(=O)(=O)Nc2cc(-c3ccccc3)c(F)cc2F)c1 + COC(=O)c1ccc([C@H]2c3[nH]c4ccccc4c3C[C@H](C(=O)OC)N2C(=O)CCl)cc1 [RSL3],0.45,0.573
O=C(CC(C(=O)O)c1c[nH]c2ccccc12)c1ccc(F)cc1F (centres undefined) [Mitochonic acid 5] + COC(=O)c1ccc([C@H]2c3[nH]c4ccccc4c3C[C@H](C(=O)OC)N2C(=O)CCl)cc1 [RSL3],0.636,0.769
CN(C(=O)n1cnc(-c2ccc[n+]([O-])c2)c1)C1CCCCC1 + COC(=O)c1ccc([C@H]2c3[nH]c4ccccc4c3C[C@H](C(=O)OC)N2C(=O)CCl)cc1 [RSL3],0.292,0.526
O=C(NC1CCN(CCCCC2(C(=O)NCC(F)(F)F)c3ccccc3-c3ccccc32)CC1)c1ccccc1-c1ccc(C(F)(F)F)cc1 [Lomitapide] + COC(=O)c1ccc([C@H]2c3[nH]c4ccccc4c3C[C@H](C(=O)OC)N2C(=O)CCl)cc1 [RSL3],0.173,0.391
CCN(CC)c1ccc(C=NNC(=O)c2ccncc2)c(O)c1 + COC(=O)c1ccc([C@H]2c3[nH]c4ccccc4c3C[C@H](C(=O)OC)N2C(=O)CCl)cc1 [RSL3],0.265,0.611
Oc1ccc2c(c1)OCO2 [Sesamol] + COC(=O)c1ccc([C@H]2c3[nH]c4ccccc4c3C[C@H](C(=O)OC)N2C(=O)CCl)cc1 [RSL3],0.399,0.548
C=C(C)[C@@H]1CC[C@]2(C)CC[C@]3(C)[C@H](CC[C@@H]4[C@@]5(C)CCC(=O)C(C)(C)[C@@H]5CC[C@]43C)[C@@H]12 + COC(=O)c1ccc([C@H]2c3[nH]c4ccccc4c3C[C@H](C(=O)OC)N2C(=O)CCl)cc1 [RSL3],0.595,0.688
CC1=C(C)C(=O)C(C(CCCCCC(=O)O)c2ccccc2)=C(C)C1=O (centres undefined) [Seratrodast] + COC(=O)c1ccc([C@H]2c3[nH]c4ccccc4c3C[C@H](C(=O)OC)N2C(=O)CCl)cc1 [RSL3],0.948,0.578
C[C@H](CCC(=O)O)[C@H]1CC[C@H]2[C@@H]3CC[C@@H]4C[C@H](O)CC[C@]4(C)[C@H]3CC[C@]12C [Lithocholic acid] + COC(=O)c1ccc([C@H]2c3[nH]c4ccccc4c3C[C@H](C(=O)OC)N2C(=O)CCl)cc1 [RSL3],0.844,0.649
CCCc1cc(-c2nc(-c3ccc(C)cc3)cs2)ccn1 [Fatostatin] + COC(=O)c1ccc([C@H]2c3[nH]c4ccccc4c3C[C@H](C(=O)OC)N2C(=O)CCl)cc1 [RSL3],0.269,0.715
CC1=C(/C=C/C(C)=C/C=C/C(C)=C/C=C/C=C(C)/C=C/C=C(C)/C=C/C2=C(C)C(=O)[C@@H](O)CC2(C)C)C(C)(C)C[C@H](O)C1=O [Astaxanthin] + COC(=O)c1ccc([C@H]2c3[nH]c4ccccc4c3C[C@H](C(=O)OC)N2C(=O)CCl)cc1 [RSL3],0.562,0.689
Cc1cc(C)c(S(=O)(=O)N(CCc2cccc(Br)c2)Cc2ccc(-c3cccc(S(C)(=O)=O)c3)cc2)c(C)c1 + COC(=O)c1ccc([C@H]2c3[nH]c4ccccc4c3C[C@H](C(=O)OC)N2C(=O)CCl)cc1 [RSL3],0.636,0.475

Compound,relative cell viability (HCC1937),relative cell viability (MDA-MB-231)
CN(C)C(=O)Nc1cccc(-c2ccc(N(C)C)cc2)c1 [Atglistatin] + COC(=O)c1ccc([C@H]2c3[nH]c4ccccc4c3C[C@H](C(=O)OC)N2C(=O)CCl)cc1 [RSL3],0.321,0.562
C[C@H]1N=C(N(C)C)N=C(N)N1 [Imeglimin hydrochloride] + COC(=O)c1ccc([C@H]2c3[nH]c4ccccc4c3C[C@H](C(=O)OC)N2C(=O)CCl)cc1 [RSL3],0.504,0.647
O=C(O)Cc1cccc(OCCCN(Cc2cccc(C(F)(F)F)c2Cl)CC(c2ccccc2)c2ccccc2)c1 + COC(=O)c1ccc([C@H]2c3[nH]c4ccccc4c3C[C@H](C(=O)OC)N2C(=O)CCl)cc1 [RSL3],0.418,0.686
CN1c2ccccc2C(=O)Nc2cnc(Nc3ccc(N4CCC(O)CC4)cc3)nc21 + COC(=O)c1ccc([C@H]2c3[nH]c4ccccc4c3C[C@H](C(=O)OC)N2C(=O)CCl)cc1 [RSL3],0.206,0.375
Cc1nc2ccc(NCc3cccc(C(F)(F)F)c3)cc2n(CCNC(=O)CO)c1=O + COC(=O)c1ccc([C@H]2c3[nH]c4ccccc4c3C[C@H](C(=O)OC)N2C(=O)CCl)cc1 [RSL3],0.354,0.567
COc1c(/C=C/C(=O)c2ccc(O)cc2)ccc(O)c1CC=C(C)C + COC(=O)c1ccc([C@H]2c3[nH]c4ccccc4c3C[C@H](C(=O)OC)N2C(=O)CCl)cc1 [RSL3],0.579,0.585
CCCCCCCCCCC[C@@H](C[C@@H]1OC(=O)[C@H]1CCCCCC)OC(=O)[C@H](CC(C)C)NC=O [Orlistat] + COC(=O)c1ccc([C@H]2c3[nH]c4ccccc4c3C[C@H](C(=O)OC)N2C(=O)CCl)cc1 [RSL3],0.572,0.167
C[N+](C)(C)CC(O)CC(=O)[O-] (stereo not drawn) [L(-)-Carnitine] + COC(=O)c1ccc([C@H]2c3[nH]c4ccccc4c3C[C@H](C(=O)OC)N2C(=O)CCl)cc1 [RSL3],0.621,0.523
CCc1ccc(N(CC(C)C)S(=O)(=O)c2ccc(OCC3CCOCC3)c(CO)c2)cc1 + COC(=O)c1ccc([C@H]2c3[nH]c4ccccc4c3C[C@H](C(=O)OC)N2C(=O)CCl)cc1 [RSL3],0.53,0.581
Cn1c2cc([S+](C)[O-])sc2c2cnn(Cc3cccc(N)c3)c(=O)c21 (centres undefined) + COC(=O)c1ccc([C@H]2c3[nH]c4ccccc4c3C[C@H](C(=O)OC)N2C(=O)CCl)cc1 [RSL3],0.402,0.677
CCN(CC)Cc1ccc(C(=O)N(CCc2ccccc2OC)[C@@H]2CCNC2)cc1 + COC(=O)c1ccc([C@H]2c3[nH]c4ccccc4c3C[C@H](C(=O)OC)N2C(=O)CCl)cc1 [RSL3],0.666,0.784
COc1ccc(-c2c[nH]c3nccc(-c4ccsc4)c23)c(OC)c1 + COC(=O)c1ccc([C@H]2c3[nH]c4ccccc4c3C[C@H](C(=O)OC)N2C(=O)CCl)cc1 [RSL3],0.403,0.665
O=C1C(SCCO)=C(SCCO)C(=O)c2ccccc21 + COC(=O)c1ccc([C@H]2c3[nH]c4ccccc4c3C[C@H](C(=O)OC)N2C(=O)CCl)cc1 [RSL3],0.388,0.925
COCCNC(=O)Nc1ccc2nc(-c3cccs3)c(-c3cccs3)nc2c1 [Ac-CoA Synthase Inhibitor1] + COC(=O)c1ccc([C@H]2c3[nH]c4ccccc4c3C[C@H](C(=O)OC)N2C(=O)CCl)cc1 [RSL3],0.594,0.566
O=C(O)c1cc(F)c2nc(N3[C@@H]4CC[C@H]3C[C@@H](OCc3c(-c5ccccc5OC(F)(F)F)noc3C3CC3)C4)sc2c1 [Tropifexor] + COC(=O)c1ccc([C@H]2c3[nH]c4ccccc4c3C[C@H](C(=O)OC)N2C(=O)CCl)cc1 [RSL3],0.603,0.63
CSc1ccc(C(=O)/C=C/c2cc(C)c(OC(C)(C)C(=O)O)c(C)c2)cc1 [Elafibranor] + COC(=O)c1ccc([C@H]2c3[nH]c4ccccc4c3C[C@H](C(=O)OC)N2C(=O)CCl)cc1 [RSL3],0.83,0.685
COc1cc(N(C)C)cc(CN(C)CCc2ccc([N+](=O)[O-])cc2)c1O [CDC25 Phosphatase Inhibitor I] + COC(=O)c1ccc([C@H]2c3[nH]c4ccccc4c3C[C@H](C(=O)OC)N2C(=O)CCl)cc1 [RSL3],0.454,0.886
N#Cc1ccc(Oc2cccc(NC(=O)Nc3ccc(Cl)c(C(F)(F)F)c3)c2)cc1 + COC(=O)c1ccc([C@H]2c3[nH]c4ccccc4c3C[C@H](C(=O)OC)N2C(=O)CCl)cc1 [RSL3],0.0959,0.216
